Compound activity as filed in PubChem.
GSTO1 counter: counter-screen for RBBP9 inhibitors: inhibitors of human GSTO1. P78417. AID 1974. inhibition, % at 5.96 µM. recombinant GSTO1, activity-based probe fluorescence polarization. hit rate 1.1% among 300,000;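 active = inhibition above the campaign mean inhibition plus 3 SD, cut at about 35% in these data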;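 also: 0% = GSTO1-1 with DMSO and 100% = wells lacking GSTO1-1 enzyme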
Target sequence (P78417 whole entry, looked up): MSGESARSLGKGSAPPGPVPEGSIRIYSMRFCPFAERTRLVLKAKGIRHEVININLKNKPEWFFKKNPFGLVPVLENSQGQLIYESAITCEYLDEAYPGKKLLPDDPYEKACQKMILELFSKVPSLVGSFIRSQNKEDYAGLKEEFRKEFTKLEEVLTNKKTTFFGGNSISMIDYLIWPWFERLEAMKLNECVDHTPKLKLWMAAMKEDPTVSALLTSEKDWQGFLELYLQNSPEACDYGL
ZTA DNA inh: blocks Epstein-Barr virus ZTA, an EBNA-1 counter-screen | inhibition, % at 11 µM | hit rate 0.15% among 320,000 | ZTA-DNA binding, fluorescence polarization | P03206; in the data active = inhibition above about 33%
LYPLA2 inh: LYPLA2 (human) inhibition in PME1 counter-screen. O95372. recombinant LYPLA2, FP-Rh probe fluorescence polarization. inhibition, % at 5.9 µM. hit rate 0.38% among 320,000;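 active = inhibition above the screen-wide mean plus 3 SD, limit set per campaign, cut at about 26% in these data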;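 also: 0% = LYPLA2 with DMSO and 100% = wells lacking LYPLA2 enzyme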
Target sequence (O95372 whole entry, looked up): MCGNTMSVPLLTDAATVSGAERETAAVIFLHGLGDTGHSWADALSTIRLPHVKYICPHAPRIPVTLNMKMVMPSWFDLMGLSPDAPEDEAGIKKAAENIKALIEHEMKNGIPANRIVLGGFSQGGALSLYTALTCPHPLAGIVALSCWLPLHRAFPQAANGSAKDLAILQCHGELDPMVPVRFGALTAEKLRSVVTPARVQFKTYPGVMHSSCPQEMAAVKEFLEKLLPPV
PAD4 FP inh: inhibitors of human PAD4 | recombinant PAD4, RCA probe fluorescence polarization | inhibition, % at 6.36 µM | hit rate 0.41% among 330,000 | AID 485272;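 active = percent inhibition above a cutoff equal to the mean of all tested compounds plus 3 SD, cut at about 15% in these data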;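 also: 0% = PAD4 with RCA probe and DMSO and 100% = probe without PAD4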
LYPLA1 counter: LYPLA1 (human) inhibition in PME1 counter-screen. O75608. hit rate 0.16% among 320,000. inhibition, % at 5.9 µM. recombinant LYPLA1, FP-Rh probe fluorescence polarization. AID 2174;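 active = inhibition above the mean of all tested compounds plus 3 SD, set per campaign, cut at about 14% in these data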;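 also: inhibitors block serine hydrolase probe labeling of LYPLA1 so polarization falls; 0% = enzyme with DMSO and 100% = wells lacking LYPLA1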
EBNA-1 inhibitor: blocks EBNA-1 binding to DNA; hit rate 0.34% among 300,000; AID 1950; inhibition, % at 14.8 µM; EBNA-1 DNA binding, fluorescence polarization; in the data active = inhibition above about 28%
LYPLA2 conf: LYPLA2 (human) inhibition, confirmation counter-screen. shares compounds with LYPLA2 inh. recombinant LYPLA2, FP-Rh probe fluorescence polarization. inhibition, % at 5.9 µM. hit rate 72% among 1,100. AID 2232;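 active = mean inhibition across replicates above the hit cutoff set in the primary screen, cut at about 26% in these data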;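 also: blocked labeling of the enzyme by serine hydrolase FP-Rh probe lowers polarization; 0% = enzyme with DMSO and 100% = wells lacking LYPLA2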
LYPLA2 ABPP: inhibitors of human LYPLA2. shares compounds with LYPLA2 inh. rhLYPLA2 in mouse brain proteome, gel ABPP FP-Rh. inhibition, % at 20 µM. hit rate 30% among 150;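 active = inhibition of LYPLA2 enzyme probe labeling above about 50%, limit read from the data; inactive = inhibition below that limit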;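 also: loss of FP-Rh probe labeling of the LYPLA2 gel band measured as band density; 0% = DMSO only control band and 100% = blank gel background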
* hit, by the source's call; / = not tested or not shown. In the library only some 1.7% were active in any assay of this set; here they are far more common.

SMILES	GSTO1 counter	ZTA DNA inh	LYPLA2 inh	PAD4 FP inh	LYPLA1 counter	EBNA-1 inhibitor	LYPLA2 conf	others
COc1ccc(OC)c(S(=O)(=O)Nc2cccc3c(O)cccc23)c1	31	11	-9	-6	-5	-12	/
COc1ccc(C(=O)ON=C2CCN(c3ccc([N+](=O)[O-])cc3)CC2)cc1	-9	8	35*	-3	8	-17	39*
CC(=O)Nc1ccc(NC(=O)CSc2nnc(C)n2-c2ccccc2)cc1	15	9	-5	-3	-3	-3	/
CC1CCCN(C(=O)c2ccc(OC3CCN(CCc4ccccc4)CC3)cc2)C1 (stereo not drawn)	5	-4	41*	-1	1	-5	33*
COc1ccc(-c2cn3nc(SCC(=O)NC4CCCCC4)ccc3n2)cc1	5	-4	-1	0	-1	-9	/
CCCOC1CCCN(C(=O)c2ccc(OC3CCN(Cc4ccccn4)CC3)cc2)C1 (stereo not drawn)	-2	1	-12	-1	-8	-3	/
Nc1nc(N2CCN(C/C=C/c3ccccc3)CC2)nc2ccccc12	4	10	42*	-5	6	-3	39*
CN(Cc1nc(-c2ccccn2)no1)S(=O)(=O)c1ccc(Br)cc1	-9	3	37*	-4	1	-7	35*
O=C(C1CCC(CNS(=O)(=O)c2cccs2)CC1)N1CCN(c2ccc(Cl)cc2)CC1 (stereo not drawn)	-1	8	36*	-2	1	14	34*
O=C(CNS(=O)(=O)c1ccc(Cl)cc1)NC1CCCCC1	/	-11	-6	2	0	/	/
CN(Cc1nc(-c2cccnc2)no1)S(=O)(=O)c1ccc(Br)cc1	0	2	41*	-4	-1	-3	31*
CC(=O)c1nnn(-c2cccc([N+](=O)[O-])c2)c1C	-2	11	4	-2	1	7	/
Cc1cc2nnc(SCC(=O)Nc3ccc(Cl)cc3)n2c(N)n1	-3	3	1	1	3	9	/
Cc1cc(OC(=O)c2ccccc2C)c([N+](=O)[O-])c(=O)[nH]1	1	-7	1	-3	5	-6	/
COc1ccc([C@H]2CC(=O)C=C(c3ccc(F)cc3OCc3ccccc3)C2)cc1OC	/	-5	27*	-6	2	/	-4
O=C1NC(=O)c2cc(Oc3ccc([N+](=O)[O-])cc3)ccc21	5	-3	30*	-7	1	-1	36*
COc1ccc(N2CCN(C(=O)COC(=O)c3ccc(-n4nc(C)cc4C)cc3)CC2)cc1	/	-6	43*	0	7	/	40*
COc1ccc(N2CCN(C(=O)c3ccc(-c4ccccc4)cc3)CC2)cc1	4	11	34*	4	1	12	35*
O=C(NCc1cccc(Cl)c1)c1cc(COc2ccc3ncccc3c2)on1	-27	-3	39*	-4	0	4	36*
Nc1cccc(Oc2ccc([N+](=O)[O-])cc2)c1	0	6	32*	2	3	5	35*
CC(=O)c1ccc(S(=O)(=O)N2CCC(NC(=O)Nc3cccc(F)c3)CC2)cc1	1	-7	37*	-1	-3	-1	47*
O=C(Nc1ccc(N2CCN(C(=O)c3ccc(Cl)cc3)CC2)cc1)c1cccnc1	6	29	48*	-5	5	4	41*
CC(=O)c1cccc(OCC(=O)N2CCN(c3ccc(C(F)(F)F)cn3)CC2)c1	1	10	58*	-1	5	8	57*	LYPLA2 ABPP=45
Cc1ccc(OCC(=O)N2CCC3(CC2)CC(=O)c2ccccc2O3)cc1	2	0	6	5	4	17	/
COc1ccc(-c2cc(C(=O)N3CCN(c4ccc(F)cc4)CC3)no2)cc1OC	3	21	39*	-3	3	8	33*
SMILES	GSTO1 counter	ZTA DNA inh	LYPLA2 inh	PAD4 FP inh	LYPLA1 counter	EBNA-1 inhibitor	LYPLA2 conf	others
COc1ccc(C(=O)NC(=S)Nc2cccc3ncccc23)cc1[N+](=O)[O-]	-2	1	48*	-8	6	1	51*	LYPLA2 ABPP=38
O=C(C1CCC(=O)N1Cc1ccccc1Cl)N1CCN(c2cccc(Cl)c2)CC1 (stereo not drawn)	2	9	34*	-5	6	-9	32*
COc1ccc(NC2=NCCC(=O)N2Cc2cccs2)cc1	1	-3	27*	1	2	-1	21
CCNc1cc(=O)n(C)c(=O)n1C	-12	15	-2	-6	2	4	/
Cc1nn(-c2ccccc2)c2sc(C(=O)OC3CCOC3=O)cc12 (stereo not drawn)	11	0	36*	2	-7	1	43*
CC(=O)N(Cc1cc(=O)[nH]c2ccccc12)c1ccccc1C	-12	9	-1	12	-2	0	/
CCn1cc(C(=O)N2CCCC(N3CCN(c4cccc(C(F)(F)F)c4)CC3)C2)cn1 (stereo not drawn)	0	-34	32*	-4	6	-9	22
O=C(Nc1cccc([N+](=O)[O-])c1)c1cccc(C(=O)Nc2cccc([N+](=O)[O-])c2)c1	0	1	-2	-4	-4	4	/
O=C(COc1coc(CN2CCN(c3ccccc3F)CC2)cc1=O)NC1CCCC1	-5	-15	3	-2	2	1	/
CC(=O)c1sc(NC(=O)c2cc(=O)c3ccccc3o2)nc1C	-22	-10	-1	5	11	-6	/
Cc1ccc(S(=O)(=O)N2CCC[C@H]2C(=O)OCC(=O)N2CCc3ccccc32)cc1	/	/	/	4	/	/	/
COc1ccc(N2CCN(C(=O)CCCOc3cc(=O)n(C)c4ccccc34)CC2)cc1	1	-13	31*	-5	1	0	33*
Cc1ncc([N+](=O)[O-])n1CC(=O)Nc1ccc(OC(F)(F)Cl)cc1	2	-6	3	-1	1	-5	/
CCc1nnc(NC(=O)CSc2nnc(Cc3ccccc3)n2Cc2ccccc2)s1	-7	6	7	2	2	-7	/
CCOC(=O)C1(CCOc2ccccc2)CCN(Cc2cccc(OC)c2OC)CC1	-4	-14	2	3	-2	0	/
CSCCC(=O)N1CCCC(N2CCN(c3cccc(C(F)(F)F)c3)CC2)C1 (stereo not drawn)	0	9	53*	3	2	-8	59*	LYPLA2 ABPP=49
